High-throughput results (PubChem BioAssay)
This is a sample that favours compounds with a hit; in the whole collection about 8.7% have one here.
Sfp inh = Sfp phosphopantetheinyl transferase inhibition; Q9F4F7; Biochemical Sfp PPTase activity, qHTS; Potency, µM, for inactives: largest response in the series, negative = inhibition, hits mostly inhibitors; 310,000 tested, 3.5% active; AID 1490;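 note: the enzyme is Sfp with the accession as filed and its product quenches rhodamine fluorescence; 0% = enzyme reaction without inhibitor and -100% = no enzyme wells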
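After 15 min at room temperature with compound, 15 nM Sfp received 5 uM rhodamine-CoA plus 12.5 uM BHQ-2-ybbR (50 mM Hepes pH 7.6, 10 mM MgCl2). Rate came from the fluorescence difference over 30 min, ex 525/em 598 nm.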
JMJD2A Tudor inh = blocks the human JMJD2A Tudor domain; O75164; AlphaScreen JMJD2A-Tudor / H3K4me3 peptide binding; Potency, µM (top dose mostly 114 µM), without a hit: top-dose activity change, negative = inhibition, most hits filed as inhibitors; 390,000 tested, 4.4% active; AID 504339; note: % is set by controls: 0 for no effect and ±100 for the full control effect; nearly all actives have a fitted effect of over 50% in size
BAZ2B inh = inhibitors of human BAZ2B bromodomain; AlphaScreen BAZ2B-H3K14Ac peptide displacement; 360,000 tested, 4.4% active; Potency, µM (highest dose often 114 µM), without a hit: top-dose activity change, negative = inhibition, hits mostly inhibitors; AID 504333; Q9UIF8; note: % is set by controls: 0 for no effect and ±100 for the full control effect; nearly all actives have a fitted effect of over 60% in size
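AlphaScreen displacement of biotin-H3(5-23)K14Ac peptide (50 nM final) from BAZ2B (50 nM final) in PBS pH 7.4, 0.01% Tween-20; complex preformed 30 min RT, then compounds (top 110 uM) 30 min RT, beads 20 min dark.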
ALOX12 inh = blocks human arachidonate 12S-lipoxygenase | P18054 | purified 12hLO, xylenol orange hydroperoxide absorbance | Potency, µM (doses to about 108 µM), for inactives: at the highest dose activity change, negative = inhibition, most hits filed as inhibitors | 580,000 tested, 1.1% active | AID 1671190; note: % is set by controls: 0 for no effect and ±100 for the full control effect
Target sequence (P18054 whole entry, looked up): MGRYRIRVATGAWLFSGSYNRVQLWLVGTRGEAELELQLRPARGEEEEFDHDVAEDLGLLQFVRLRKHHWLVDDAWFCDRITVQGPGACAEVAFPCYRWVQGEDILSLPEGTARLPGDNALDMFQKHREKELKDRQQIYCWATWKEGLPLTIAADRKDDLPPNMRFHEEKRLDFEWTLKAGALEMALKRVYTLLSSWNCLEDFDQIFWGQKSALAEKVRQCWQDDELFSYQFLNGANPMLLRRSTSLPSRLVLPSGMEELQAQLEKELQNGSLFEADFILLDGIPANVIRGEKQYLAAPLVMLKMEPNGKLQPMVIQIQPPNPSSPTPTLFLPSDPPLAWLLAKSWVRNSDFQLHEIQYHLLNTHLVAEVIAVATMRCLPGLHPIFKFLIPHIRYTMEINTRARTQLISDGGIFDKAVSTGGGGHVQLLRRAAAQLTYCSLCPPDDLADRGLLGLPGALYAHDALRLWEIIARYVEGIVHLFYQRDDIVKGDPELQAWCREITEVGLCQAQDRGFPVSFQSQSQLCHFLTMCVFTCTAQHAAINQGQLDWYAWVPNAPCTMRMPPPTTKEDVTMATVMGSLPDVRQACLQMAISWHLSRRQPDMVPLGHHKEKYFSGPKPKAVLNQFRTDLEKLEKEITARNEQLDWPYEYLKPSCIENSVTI
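Purified human 12hLO (150 nM final) in 25 mM Hepes, 0.01% Triton X-100, pH 7.0 was preincubated 15 min at room temperature with compound. Then 40 uM arachidonic acid was added, 30 min. Hydroperoxide was read by Fe-XO absorbance ratio 573/405 nm.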
G9a block = blocks human histone lysine methyltransferase G9a; Potency, µM (highest dose often 102 µM), without a hit: top-dose activity, negative = inhibition, usual class: inhibitors; G9a H3K9 monomethylation, AlphaScreen, 2 h; Q96KQ7; 350,000 tested, 8.8% active; AID 504332; note: % is set by controls: 0 for no effect and ±100 for the full control effect; nearly all actives have a fitted effect of over 75% in size
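Chemiluminescent proximity detection of H3K9 monomethylation, read after 10 min bead incubation in the dark. Reaction: 20 nM G9a, 500 nM biotin-H3K9 peptide, 20 uM SAM cofactor, 2 h, room temperature, following 15 min enzyme-compound preincubation.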
HP1b binding inh = HP1-beta chromodomain-methylated histone interaction inhibition; P83916; AlphaScreen HP1-beta / biotin-H3K9me3 peptide binding; Potency, µM (top dose mostly 114 µM), for inactives: at the highest dose activity change, negative = inhibition, hits mostly inhibitors; 390,000 tested, 0.56% active; note: nearly all actives have a fitted effect of over 70% in size
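AlphaScreen: HP1-beta (50 nM) preformed 30 min with biotin-H3(1-18)K9me3 peptide (50 nM) in PBS pH 7.4, 0.01% Tween-20. Compound added for 30 min at RT, then streptavidin donor/nickel chelate acceptor beads (10 ug/mL) for 30 min.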
The depositor's hits bear a star; i = inactive; ? = inconclusive; / = not tested or not shown; [ ] = dose if it differs, or a comment. Calls come from the whole dose curve; as a rule, active = well fitted curve in the direction sought with a large enough effect; inconclusive = small, poorly fitted or top-dose-only effect, or another doubt; inactive = no such curve, though single readings can be large; an effect the other way counts as inactive or inconclusive. Potency is the fitted concentration of half-maximal effect.

SMILES	Sfp inh	JMJD2A Tudor inh	BAZ2B inh	ALOX12 inh	G9a block	HP1b binding inh
O=c1c2ccccc2nc(-c2ccccc2)n1/N=C/c1ccc([N+](=O)[O-])cc1	8.7%	-4.1%	12.0%	26.5%	17.1%[59 µM]	20.7%
CCc1c(C)sc(NC(=O)c2ccncc2)c1C#N	/	/	/	0.0%	/	/
CCc1ccccc1NC(=O)C1CC1	/	/	/	0.794µM*	/	/
O=C(Nc1cc(C(=O)Nc2ccc(S(=O)(=O)O)cc2S(=O)(=O)O)cc(C(=O)Nc2ccc(S(=O)(=O)O)cc2S(=O)(=O)O)c1)Nc1cc(C(=O)Nc2ccc(S(=O)(=O)O)cc2S(=O)(=O)O)cc(C(=O)Nc2ccc(S(=O)(=O)O)cc2S(=O)(=O)O)c1	6.1%	/	/	27.5%	0.0708µM*	/
COc1cc(/C=N/O)ccc1OCC(=O)NN	/	/	/	5.8%	/	/
CCOc1cc(=O)n2c(c1C(=O)Nc1cccc(Cl)c1C)CCCC2	/	/	/	58.1%	/	/
COc1ccc(NC(=O)CCS(=O)(=O)c2nc(-c3ccc4c(c3)OCO4)cc(C(F)(F)F)n2)cc1OC	/	-19.5%	-10.6%	-21.8%	11.2µM*	16.0%
CN1CCC(N(C)S(=O)(=O)c2ccc(NC(=O)COc3cccc(Cl)c3)cc2)CC1	/	-22.3%	2.9%	-5.8%	39.8µM*	-2.4%
Cc1ccc(F)cc1NC(=O)CSc1ncc(-c2ccc(F)cc2)o1	/	/	/	-19.6%	/	/
CCOC(=O)C1=C(C)OC(N)=C(C#N)C1c1cc2ccccc2nc1N1CCCCC1 (centres undefined)	7.6%	1.6%	-2.5%	/	11.2µM*	66.0%
CN(C)/C=C/C(=O)c1cnc(-c2ccccn2)s1	8.1%	-17.8%	-1.5%	9.6%	-2.3%	-1.5%
C#CCn1cc(/C=N/NC(=O)COc2cccc3cccnc23)c2ccccc21	-27.5%	?	?	-27.4%	3.16µM*	12.7%
COCC(=O)NC1CCC12CCN(C(=O)c1ccc(C)nc1)CC2 (centres undefined)	/	/	/	72.3%	/	/
C#CCOCCOCCOCCNc1nc(N2CCN(C(=O)C([C@@H](C)CC)n3cc(C(N)Cc4ccc(O)cc4)nn3)CC2)nc(N2CCN(C(=O)[C@H](CCC(=O)O)n3cc(C(N)Cc4ccc(O)cc4)nn3)CC2)n1 (some centres undefined)	-1.5%	50.1µM*	56.2µM*	/	?	30.7%
Cc1cc(C)c[n+](-c2[nH]c(=O)sc2/C=N/NC([S-])=Nc2ccccc2)c1	-28.9%	?	?	-24.3%	35.5µM*	?
CC(=O)N1N=C(c2cccc([N+](=O)[O-])c2)OC1c1ccc(Cl)cc1Cl (centres undefined)	-7.1%	?	?	-11.3%	-24.0%	-18.7%
CC(Cl)C(=O)NC(=O)NC(C)(C)C (centres undefined)	/	/	/	12.5%	/	/
COC(=O)C1=C(N)OC2=C(C(=O)CC(C)(C)C2)C1c1ccc(Cl)cc1 (centres undefined)	/	/	/	-39.4%	/	/
Cc1ccc([S+](=O)([O-])c2nnn3c2nc(NCc2ccncc2)c2ccccc23)cc1C	/	/	/	-3.7%[6.33 µM]	/	/
COc1ccc(C2C(C(C)=O)=C(O)C(=O)N2c2cccnc2)cc1OC (centres undefined)	2.9%	79.4µM*	?	-0.5%	?	21.5%
COc1ccc(N2CCN(C(c3ccc(C)cc3)c3nnnn3C(C)(C)C)CC2)cc1 (centres undefined)	/	50.1µM*	/	/	/	-19.0%
COc1ccc(C(=O)NNC(=O)Cc2nc3nc(C)cc(C)n3n2)cc1	-15.9%	8.9%	-34.8%	-1.8%	0.355µM*	42.9%
N/C(=N\OC(=O)c1ccccc1Cl)c1ccccn1	16.4%	-14.6%	-0.1%	4.8%	70.8µM*	9.7%
Cc1[nH]nc2c1C(c1ccc(OC(=O)c3ccco3)cc1)C(C#N)=C(N)O2 (centres undefined)	10.6%	-16.0%	-11.0%	332.0%	24.3%[59 µM]	32.4%
O=C(CN(Cc1cccs1)C(=O)c1csnn1)NC1CCCC1	5.0%	79.4µM*	13.0%	-26.0%	-8.8%[59 µM]	?
Cc1cc(C)cc(-n2c(SC(C)C(=O)NCc3ccc4c(c3)OCO4)nc3ccccc3c2=O)c1 (centres undefined)	9.9%	-4.5%	-4.0%	-15.9%	-23.4%	26.3%
CN(C)CCNc1oc(/C=C/c2cccs2)nc1C#N	/	/	/	23.7%	/	/
CC(=O)N1CCC(Oc2ccc(Cl)cc2C(=O)NCCCN2CCCC2=O)CC1	/	/	/	4.2%	/	/
